Experimental data from PubChem BioAssay AID1159580 (chemical genetic matrix, 2015).
The campaign covered roughly 5,500 compounds. About 2,000 (36%) were called active. Not shown: some 18% with an inconclusive outcome. Cut-off read from the data, not from the text of the source: active = normalized growth mostly below about 0.91 (no sharp cut-off); inconclusive = no clear call, values can overlap the other calls; inactive = mostly above about 0.92. The list shows a part of the results.

Assay: chemical genetic growth profiling, strain panel (AID 1159580);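 note: tested at 20 µM; growth read once vehicle control cultures reached saturation at 30 °C; 1 = growth at the plate median or of vehicle wells; lower values mean less growth of the strain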
Settings: growth OD

Measured: normalized growth

ClC1C(Cl)C(Cl)C(Cl)C(Cl)C1Cl (stereo unspecified)
inactive: S. cerevisiae deletion strains, locus YJR075W, strain HOC1, active compounds read low 0.926 | S. cerevisiae deletion strains, locus YKL009W, strain mrt4, active compounds read low 0.964 | S. cerevisiae deletion strains, locus YKL190W, strain CNB1, active compounds read low 0.954 | S. cerevisiae deletion strains, locus YKR026C, strain gcn3, active compounds read low 0.964 | S. cerevisiae deletion strains, locus YKR091W, strain srl3, active compounds read low 0.963 | S. cerevisiae deletion strains, locus YLL001W, strain dnm1, active compounds read low 0.938 | S. cerevisiae deletion strains, locus YLL026W, active compounds read low 0.956 | S. cerevisiae deletion strains, locus YLL041C, strain sdh2, active compounds read low 0.979 | S. cerevisiae deletion strains, locus YLR058C, strain SHM2, active compounds read low 0.942 | S. cerevisiae deletion strains, locus YLR102C, strain apc9, active compounds read low 0.935 | S. cerevisiae deletion strains, locus YLR113W, strain HOG1, active compounds read low 0.862 | S. cerevisiae deletion strains, locus YLR258W, strain gsy2, active compounds read low 0.969 | S. cerevisiae deletion strains, locus YLR268W, strain sec22, active compounds read low 0.949 | S. cerevisiae deletion strains, locus YLR330W, strain CHS5, active compounds read low 0.948 | S. cerevisiae deletion strains, locus YLR342W, strain FKS1 (second series), active compounds read low 0.947 | S. cerevisiae deletion strains, locus YLR357W, strain rsc2, active compounds read low 0.996 | S. cerevisiae deletion strains, locus YLR370C, strain arc18, active compounds read low 0.975 | S. cerevisiae deletion strains, locus YLR371W, strain rom2, active compounds read low 0.944 | S. cerevisiae deletion strains, locus YLR384C, strain iki3, active compounds read low 0.991 | S. cerevisiae deletion strains, locus YLR418C, strain cdc73, active compounds read low 0.843 | S. cerevisiae deletion strains, locus YML016C, strain PPZ1, active compounds read low 0.945 | S. cerevisiae deletion strains, locus YML032C, strain rad52, active compounds read low 0.927 | S. cerevisiae deletion strains, locus YML120C, strain ndi1, active compounds read low 0.978 | S. cerevisiae deletion strains, locus YMR078C, strain ctf18, active compounds read low 0.918 | S. cerevisiae deletion strains, locus YMR125W, strain sto1, active compounds read low 1.03 | S. cerevisiae deletion strains, locus YMR129W, active compounds read low 0.988 | S. cerevisiae deletion strains, locus YMR223W, strain ubp8, active compounds read low 0.956 | S. cerevisiae deletion strains, locus YMR231W, strain pep5, active compounds read low 1.01 | S. cerevisiae deletion strains, locus YMR263W, strain SAP30, active compounds read low 0.955 | S. cerevisiae deletion strains, locus YMR307W, strain GAS1, active compounds read low 1.07 | S. cerevisiae deletion strains, locus YNL067W, strain RPL9B, active compounds read low 0.968 | S. cerevisiae deletion strains, locus YNL128W, strain TEP1, active compounds read low 0.958 | S. cerevisiae deletion strains, locus YNL153C, strain GIM3, active compounds read low 0.969 | S. cerevisiae deletion strains, locus YNL183C, strain NPR1, active compounds read low 0.905 | S. cerevisiae deletion strains, locus YNL209W, strain ssb2, active compounds read low 0.992 | S. cerevisiae deletion strains, locus YNL233W, strain BNI4, active compounds read low 0.975 | S. cerevisiae deletion strains, locus YNL248C, strain rpa49, active compounds read low 0.995 | S. cerevisiae deletion strains, locus YNL250W, strain rad50, active compounds read low 0.909 | S. cerevisiae deletion strains, locus YNL271C, strain bni1, active compounds read low 0.948 | S. cerevisiae deletion strains, locus YNL298W, strain CLA4, active compounds read low 0.946 | S. cerevisiae deletion strains, locus YNL322C, strain KRE1 (second series), active compounds read low 0.969 | S. cerevisiae deletion strains, locus YNL322C, strain KRE1, active compounds read low 0.941 | S. cerevisiae deletion strains, locus YNR049C, strain mso1, active compounds read low 0.975 | S. cerevisiae deletion strains, locus YNR052C, strain pop2, active compounds read low 0.963 | S. cerevisiae deletion strains, locus YOL006C, strain TOP1, active compounds read low 0.843 | S. cerevisiae deletion strains, locus YOL012C, strain htz1 0.8 | S. cerevisiae deletion strains, locus YOR001W, strain rrp6, active compounds read low 0.963 | S. cerevisiae deletion strains, locus YOR061W, strain CKA2, active compounds read low 0.948 | S. cerevisiae deletion strains, locus YOR069W, strain VPS5, active compounds read low 0.963 | S. cerevisiae deletion strains, locus YOR070C, strain gyp1, active compounds read low 0.965 | S. cerevisiae deletion strains, locus YOR080W, strain dia2, active compounds read low 1.02 | S. cerevisiae deletion strains, locus YOR083W, strain WHI5, active compounds read low 0.914 | S. cerevisiae deletion strains, locus YOR106W, strain vam3, active compounds read low 0.942 | S. cerevisiae deletion strains, locus YOR136W, strain idh2, active compounds read low 0.962 | S. cerevisiae deletion strains, locus YOR144C, strain elg1, active compounds read low 0.94 | S. cerevisiae deletion strains, locus YOR184W, strain ser1, active compounds read low 0.977 | S. cerevisiae deletion strains, locus YOR231W, strain MKK1, active compounds read low 0.971 | S. cerevisiae deletion strains, locus YOR265W, strain rbl2, active compounds read low 0.981 | S. cerevisiae deletion strains, locus YOR290C, strain snf2, active compounds read low 0.921 | S. cerevisiae deletion strains, locus YOR316C, strain cot1, active compounds read low 0.924 | S. cerevisiae deletion strains, locus YPL055C, strain LGE1, active compounds read low 0.965 | S. cerevisiae deletion strains, locus YPL106C, strain sse1, active compounds read low 1.01 | S. cerevisiae deletion strains, locus YPL240C, strain hsp82, active compounds read low 0.978 | S. cerevisiae deletion strains, locus YPL241C, strain CIN2, active compounds read low 0.961 | S. cerevisiae deletion strains, locus YPR163C, strain tif3, active compounds read low 0.938 | S. cerevisiae deletion strains, strain wtn01, active compounds read low 0.932 | S. cerevisiae strains, strain wild type, active compounds read low 0.952
active: S. cerevisiae deletion strains, locus YKL068W, active compounds read low 0.902 | S. cerevisiae deletion strains, locus YKL085W, strain MDH1 (second series), active compounds read low 0.909 | S. cerevisiae deletion strains, locus YKL085W, strain MDH1, active compounds read low 0.909 | S. cerevisiae deletion strains, locus YKL160W, strain elf1, active compounds read low 0.873 | S. cerevisiae deletion strains, locus YKR001C, strain vps1, active compounds read low 0.879 | S. cerevisiae deletion strains, locus YLR027C, strain aat2, active compounds read low 0.916 | S. cerevisiae deletion strains, locus YLR039C, strain RIC1, active compounds read low 0.506 | S. cerevisiae deletion strains, locus YLR221C, strain rsa3, active compounds read low 0.872 | S. cerevisiae deletion strains, locus YLR262C, strain YPT6 (second series), active compounds read low 0.659 | S. cerevisiae deletion strains, locus YLR262C, strain YPT6, active compounds read low 0.57 | S. cerevisiae deletion strains, locus YLR320W, strain mms22, active compounds read low 0.622 | S. cerevisiae deletion strains, locus YLR342W, strain FKS1, active compounds read low 0.89 | S. cerevisiae deletion strains, locus YML124C, strain tub3, active compounds read low 0.929 | S. cerevisiae deletion strains, locus YMR058W, strain fet3, active compounds read low 0.846 | S. cerevisiae deletion strains, locus YMR205C, strain PFK2, active compounds read low 0.665 | S. cerevisiae deletion strains, locus YNL071W, strain lat1, active compounds read low 0.638 | S. cerevisiae deletion strains, locus YOL147C, strain pex11, active compounds read low 0.929 | S. cerevisiae deletion strains, locus YOR270C, strain vph1, active compounds read low 0.67 | S. cerevisiae deletion strains, locus YPL051W, strain arl3, active compounds read low 0.872 | S. cerevisiae deletion strains, locus YPL078C, strain atp4, active compounds read low 0.865 | S. cerevisiae deletion strains, locus YPL256C, strain CLN2, active compounds read low 0.821 | S. cerevisiae deletion strains, locus YPR119W, strain clb2, active compounds read low 0.923 | S. cerevisiae deletion strains, locus YPR141C, strain kar3, active compounds read low 0.89 | S. cerevisiae deletion strains, locus YPR167C, strain met16, active compounds read low 0.91
